In the library only some 12% were active in any assay of this set; here they are far more common.
JMJD2A Tudor: JMJD2A Tudor domain (human) inhibition; AID 504339; AlphaScreen JMJD2A-Tudor / H3K4me3 peptide binding; O75164; Potency, µM (top dose mostly 114 µM), inactives show at the top dose activity change, negative = inhibition, usual class: inhibitors; hit rate 4.4% among 390,000; also: % is scaled to controls: 0 for no effect and ±100 for the full control effect; nearly all actives have a fitted effect of over 50% in size
Sfp inh: blocks B. subtilis Sfp PPTase activity. Q9F4F7. Biochemical Sfp PPTase activity, qHTS. Potency, µM, inactives show largest response in the series, negative = inhibition, usual class: inhibitors. hit rate 3.5% among 310,000. AID 1490;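 also: the enzyme is Sfp with the accession as filed and its product quenches rhodamine fluorescence; 0% = enzyme reaction without inhibitor and -100% = no enzyme wells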
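Reaction rates are the 30-min fluorescence difference (ex 525, em 598 nm) in wells containing 15 nM Sfp, 5 uM rhodamine-CoA and 12.5 uM BHQ-2-YbbR at pH 7.6 with 10 mM MgCl2.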
HP1b chromo inh: blocks HP1-beta chromodomain binding to methylated histone tails | AlphaScreen HP1-beta / biotin-H3K9me3 peptide binding | Potency, µM (doses to about 114 µM), without a hit: at the top dose activity change, negative = inhibition, hits mostly inhibitors | P83916 | hit rate 0.56% among 390,000; also: nearly all actives have a fitted effect of over 70% in size
Target sequence (P83916 whole entry, looked up): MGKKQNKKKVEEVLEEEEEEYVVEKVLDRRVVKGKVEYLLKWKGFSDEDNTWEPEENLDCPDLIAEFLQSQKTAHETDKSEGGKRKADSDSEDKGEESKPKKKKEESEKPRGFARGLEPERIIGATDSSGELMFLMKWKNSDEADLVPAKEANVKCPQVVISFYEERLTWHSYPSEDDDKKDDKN
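HP1-beta protein (50 nM final) preincubated 30 min at room temperature with biotinylated H3(1-18)K9me3 peptide (50 nM) in PBS pH 7.4, 0.01% Tween-20, then compound added for 30 min. AlphaScreen streptavidin donor/nickel chelate acceptor beads (10 ug/mL final), 30 min dark, luminescence read.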
BAZ2B inh: BAZ2B (human) inhibition | AID 504333 | hit rate 4.4% among 360,000 | Potency, µM (titrated, usually from 114 µM), for inactives: top-dose activity change, negative = inhibition, hits mostly inhibitors | AlphaScreen BAZ2B-H3K14Ac peptide displacement | Q9UIF8; also: % is scaled to controls: 0 for no effect and ±100 for the full control effect; nearly all actives have a fitted effect of over 60% in size
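Multi-concentration screen (max 110 uM) measuring displacement of acetylated histone H3 peptide from BAZ2B by AlphaScreen, using 50 nM protein, 50 nM peptide and 10 ug/mL streptavidin donor plus Ni-chelate acceptor beads.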
G9a inh: G9a (human) methyltransferase inhibition; Q96KQ7; G9a H3K9 monomethylation, AlphaScreen, 2 h; Potency, µM (top dose mostly 102 µM), for the others: at the highest dose activity, negative = inhibition, most hits filed as inhibitors; hit rate 8.8% among 350,000; AID 504332; also: % is scaled to controls: 0 for no effect and ±100 for the full control effect; nearly all actives have a fitted effect of over 75% in size
Target sequence (Q96KQ7 913-1193 limits assumed): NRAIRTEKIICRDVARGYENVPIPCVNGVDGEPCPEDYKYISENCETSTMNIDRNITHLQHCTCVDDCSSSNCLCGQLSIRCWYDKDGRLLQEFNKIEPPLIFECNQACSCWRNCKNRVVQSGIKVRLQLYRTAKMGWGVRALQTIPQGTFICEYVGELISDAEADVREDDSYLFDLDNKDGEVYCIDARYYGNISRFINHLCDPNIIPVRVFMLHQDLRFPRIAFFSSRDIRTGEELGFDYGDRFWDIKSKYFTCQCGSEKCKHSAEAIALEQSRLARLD
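Using a bead-based AlphaScreen, monomethylated H3K9 product from 2 h room-temperature reactions (G9a 20 nM, peptide 500 nM, SAM 20 uM) was detected with 0.5 ug/mL rabbit anti-H3K9me1 antibody.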
Starred values were filed as active, the others as inactive; [ ] = remark or other dose. Calls follow the shape of the dose curve; as a rule, active = well fitted curve in the direction sought with a large enough effect; inconclusive = small, poorly fitted or top-dose-only effect, or another doubt; inactive = no such curve, though single readings can be large; an effect the other way counts as inactive or inconclusive. Potency is read from the fitted curve at half-maximal effect.

How did COc1ccc(OC)c(S(=O)(=O)N2CCCC(C(=O)NCc3ccccn3)C2)c1 (centres undefined) do in these assays?
JMJD2A Tudor: -19.6%; Sfp inh: 6.7%; HP1b chromo inh: -1.7%; BAZ2B inh: -7.1%; G9a inh: -2.4%

Results for O=C(O)c1cccc(Nc2cc(Cl)c3nonc3c2[N+](=O)[O-])c1 ?
JMJD2A Tudor: -11.5%; Sfp inh: -64.9%; HP1b chromo inh: 39.0%; BAZ2B inh: -16.5%; G9a inh: 31.6µM*

How did C/C=C/n1ccnc1CC(O)(c1ccccc1)c1ccc(C)cc1 (centres undefined) do in these assays?
JMJD2A Tudor: -18.7%; HP1b chromo inh: 0.5%

What do the screens show for `COc1ccc(CCNC(=O)c2ccc3c(c2)OCO3)cc1`?
JMJD2A Tudor: -15.4%; Sfp inh: 5.5%; HP1b chromo inh: -17.5%; BAZ2B inh: 7.5%; G9a inh: -1.7%

Results for CC(C)c1cccc2nc3c(c(C(C)(C)C)c12)Cn1c-3cccc1=O ?
Sfp inh: 0.7%

How did O=C(Nc1ccc(Cl)cc1)C1CCCCN1S(=O)(=O)c1ccccc1 (centres undefined) do in these assays?
JMJD2A Tudor: 5.3%; HP1b chromo inh: 49.3%

How did CC(=O)c1ccc(S(=O)(=O)Nc2cccc(-c3ccc(N4CCCC4)nn3)c2)cc1 do in these assays?
JMJD2A Tudor: -24.3%; HP1b chromo inh: 3.9%[57 µM]; BAZ2B inh: -8.0%; G9a inh: 8.3%[59 µM]

Results for Oc1ccc(N2CCN(Cc3c(-c4ccccc4)nc4ccccn34)CC2)cc1 ?
JMJD2A Tudor: 14.1µM*; Sfp inh: 25.1µM*; HP1b chromo inh: inconclusive; BAZ2B inh: inconclusive; G9a inh: 10µM*

How did Cc1cc(Nc2ccc(C(=O)O)cc2)n2nc(C)nc2n1 do in these assays?
JMJD2A Tudor: 0.7%; Sfp inh: 15.1%; HP1b chromo inh: 47.7%; BAZ2B inh: 9.9%; G9a inh: -2.6%[59 µM]

What do the screens show for `O=C(CSc1nnc(-c2cccc(Cl)c2)o1)Nc1ccc2c(c1)OCCO2`?
JMJD2A Tudor: -4.5%; Sfp inh: -14.6%; HP1b chromo inh: 27.7%; BAZ2B inh: 1.1%; G9a inh: -5.0%[59 µM]

What do the screens show for `O=C(CN1CCN(c2ccccc2O)CC1)NC(=O)NCc1ccco1`?
JMJD2A Tudor: -28.5%; Sfp inh: 6.4%; HP1b chromo inh: 11.9%; BAZ2B inh: -11.0%; G9a inh: 0.0%[59 µM]

Results for CCC(=O)OC1=CN(Cc2ccccc2)S(=O)(=O)c2ccccc21 ?
JMJD2A Tudor: 10.3%; HP1b chromo inh: 53.3%; BAZ2B inh: 15.9%; G9a inh: -1.3%[59 µM]

What do the screens show for `COc1ccccc1NC(=O)Nc1nc(CC(=O)Nc2cccc(F)c2)cs1`?
JMJD2A Tudor: -33.6%; HP1b chromo inh: 3.0%; BAZ2B inh: -35.1%; G9a inh: 39.8µM*

What do the screens show for `COc1ccc(C(C#N)N2CCC(c3ccccc3)=N2)cc1OC` (centres undefined)?
JMJD2A Tudor: -15.5%; Sfp inh: 12.6%; HP1b chromo inh: 38.6%; BAZ2B inh: -3.0%; G9a inh: 17.8µM*

Results for CCOC(=O)c1[nH]c2ccccc2c1NC(=S)Nc1ccccc1C ?
JMJD2A Tudor: -34.5%; Sfp inh: inconclusive; HP1b chromo inh: -8.9%; BAZ2B inh: -38.2%; G9a inh: 31.6µM*

What do the screens show for `CCOc1ccc(Cc2nnc(SCC(=O)Nc3ccc(OC)cc3)n(N)c2=O)cc1`?
JMJD2A Tudor: -16.2%; HP1b chromo inh: 24.5%; BAZ2B inh: -1.5%; G9a inh: 3.7%

How did COc1ccc(/C=C2/SC(=O)N(CCC(=O)Nc3ccc(C)cc3)C2=O)cc1OC do in these assays?
Sfp inh: inconclusive; BAZ2B inh: -4.6%; G9a inh: -23.7%

Results for N=C1S/C(=C\c2cn[nH]c2-c2ccc(F)cc2)C(=O)N1c1ccccc1F ?
JMJD2A Tudor: 89.1µM*; Sfp inh: -0.6%; HP1b chromo inh: 5.6%; BAZ2B inh: -1.6%; G9a inh: -5.5%

What do the screens show for `CCOC(=O)C1(Cc2ccccc2Cl)CCN(C(=O)c2cc(C)on2)CC1`?
JMJD2A Tudor: -7.6%; Sfp inh: -5.0%; HP1b chromo inh: 27.0%; BAZ2B inh: inconclusive; G9a inh: 16.7%

What do the screens show for `CCc1ccc(OCC(=O)N/N=C(\C)c2ccc3c(c2)OCCO3)cc1`?
JMJD2A Tudor: -10.4%; Sfp inh: 56.2µM*; HP1b chromo inh: 13.5%; BAZ2B inh: -8.2%; G9a inh: 19.8%

Results for Cc1cc(C)c(NC(=O)CCCSc2nnc(N)s2)c(C)c1 ?
JMJD2A Tudor: -6.8%; Sfp inh: 13.8%; HP1b chromo inh: 37.9%; BAZ2B inh: -29.5%; G9a inh: 50.1µM*

What do the screens show for `CC(=O)Nc1ccc(C(=O)/C=C/c2ccco2)cc1`?
JMJD2A Tudor: inconclusive; Sfp inh: 12.6µM*; HP1b chromo inh: -25.7%; BAZ2B inh: 56.2µM*; G9a inh: 10µM*

How did COCCNCc1ccc(Cl)cc1Cl do in these assays?
JMJD2A Tudor: -6.9%; Sfp inh: 3.0%; HP1b chromo inh: 72.4%; BAZ2B inh: -22.6%; G9a inh: inconclusive

Results for Cc1ccc(/C=C/C(=O)c2ccccc(=O)c2O)c(C)c1 ?
JMJD2A Tudor: inconclusive; Sfp inh: inconclusive; HP1b chromo inh: -38.6%; BAZ2B inh: 50.1µM*; G9a inh: 50.1µM*

What do the screens show for `COc1cc(/C=C2\SC(=O)N(CC(=O)Nc3cccc(C)c3)C2=O)cc([N+](=O)[O-])c1O`?
JMJD2A Tudor: 17.8µM*; Sfp inh: 1.2%; HP1b chromo inh: 28.2µM*; BAZ2B inh: 39.8µM*; G9a inh: 14.1µM*

How did Brc1ccc2[nH]c3c(c2c1)CCC3 do in these assays?
JMJD2A Tudor: inconclusive; Sfp inh: 9.3%; HP1b chromo inh: -22.0%; BAZ2B inh: 50.1µM*; G9a inh: inconclusive

Results for COc1ccc2nc(NC(=O)C3CCCN(S(=O)(=O)c4cccc5nsnc45)C3)sc2c1 (centres undefined) ?
JMJD2A Tudor: -23.5%; Sfp inh: 20.5%; HP1b chromo inh: 18.0%; BAZ2B inh: -26.4%; G9a inh: inconclusive

What do the screens show for `O=C(NCc1ccc2c(c1)OCO2)c1cc([N+](=O)[O-])ccc1N1CCCCC1`?
JMJD2A Tudor: -31.9%; Sfp inh: 5.0%; HP1b chromo inh: -2.2%; BAZ2B inh: -9.2%; G9a inh: 44.7µM*

Screening results from PubChem BioAssay.
